Source: PubChem BioAssay (Tox21)
Where “and” joins values, the source holds several entries; their conditions need not be identical. Equal values may be shown once. Inconclusive results are not listed. A call without a number means that no potency is given here. More than one record can exist for a structure, and the calls need not agree. Calls of active or inactive are those of the source. Calls come from the whole dose curve; as a rule, active = well fitted curve in the direction sought with a large enough effect in the repeat runs; inconclusive = weak or mixed curves; inactive = no such curve, though single readings can be large; an effect the other way counts as inactive or inconclusive.

Key:
[1] = target: Cytochrome P450 2D6 (Homo sapiens) (UniProt P10635); assay: Cytochrome P450 Family 2 Subfamily D Member 6 (CYP2D6) small molecule antagonists: luciferase reporter qHTS assay (AID 1671196); note: nearly all actives have a fitted effect of over 50% in size
Sequence of Cytochrome P450 2D6 (Homo sapiens) (P10635 whole entry, looked up): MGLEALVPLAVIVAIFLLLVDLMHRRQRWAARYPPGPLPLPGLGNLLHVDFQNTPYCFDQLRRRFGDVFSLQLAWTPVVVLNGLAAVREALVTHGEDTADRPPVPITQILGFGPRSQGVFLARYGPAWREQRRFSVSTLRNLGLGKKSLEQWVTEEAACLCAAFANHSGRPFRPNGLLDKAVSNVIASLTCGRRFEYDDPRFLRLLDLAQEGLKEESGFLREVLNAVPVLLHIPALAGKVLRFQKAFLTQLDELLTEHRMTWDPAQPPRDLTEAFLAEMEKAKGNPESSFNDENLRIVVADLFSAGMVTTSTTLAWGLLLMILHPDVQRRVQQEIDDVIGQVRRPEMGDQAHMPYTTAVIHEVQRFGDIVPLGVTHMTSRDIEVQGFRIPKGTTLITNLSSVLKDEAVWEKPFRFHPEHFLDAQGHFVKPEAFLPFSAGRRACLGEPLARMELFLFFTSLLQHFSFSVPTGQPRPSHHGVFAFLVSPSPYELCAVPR
In short: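 Inhibition of CYP2D6 was gauged by loss of luminescence, since light produced tracks the luciferin generated from a proluciferin substrate. A 10 min room-temperature preincubation preceded 1 h NADPH-supported turnover.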

[2] = target: Cytochrome P450 2C19 (Homo sapiens) (UniProt P33261); assay: Cytochrome P450 Family 2 Subfamily C Member 19 (CYP2C19) small molecule antagonists: luciferase reporter qHTS assay (AID 1671197); note: nearly all actives have a fitted effect of over 65% in size
Sequence of Cytochrome P450 2C19 (Homo sapiens) (P33261 whole entry, looked up): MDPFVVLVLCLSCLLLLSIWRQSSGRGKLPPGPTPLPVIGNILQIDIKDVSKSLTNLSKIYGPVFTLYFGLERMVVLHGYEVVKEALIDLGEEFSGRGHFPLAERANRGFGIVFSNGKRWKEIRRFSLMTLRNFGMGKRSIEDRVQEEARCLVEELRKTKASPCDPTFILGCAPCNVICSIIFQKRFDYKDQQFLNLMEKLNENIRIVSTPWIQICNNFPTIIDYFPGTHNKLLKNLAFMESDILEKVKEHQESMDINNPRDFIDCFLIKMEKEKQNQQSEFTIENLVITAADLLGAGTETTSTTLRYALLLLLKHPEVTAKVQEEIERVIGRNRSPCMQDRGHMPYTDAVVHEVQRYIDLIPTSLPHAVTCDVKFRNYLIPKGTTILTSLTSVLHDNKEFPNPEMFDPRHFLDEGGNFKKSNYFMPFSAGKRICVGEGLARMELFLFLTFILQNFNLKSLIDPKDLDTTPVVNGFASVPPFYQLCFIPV
In short: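 Quantitative high-throughput screen of the Tox21 library using CYP2C19 with proluciferin substrate. Reaction: NADPH regeneration, 37C, 1 h, after 10 min compound preincubation at room temperature. Readout: luminescence.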

[3] = target: Cytochrome P450 2C9 (Homo sapiens) (UniProt P11712); assay: Cytochrome P450 Family 2 Subfamily C Member 9 (CYP2C9) small molecule antagonists: luciferase reporter qHTS assay (AID 1671198); note: nearly all actives have a fitted effect of over 50% in size
Sequence of Cytochrome P450 2C9 (Homo sapiens) (P11712 whole entry, looked up): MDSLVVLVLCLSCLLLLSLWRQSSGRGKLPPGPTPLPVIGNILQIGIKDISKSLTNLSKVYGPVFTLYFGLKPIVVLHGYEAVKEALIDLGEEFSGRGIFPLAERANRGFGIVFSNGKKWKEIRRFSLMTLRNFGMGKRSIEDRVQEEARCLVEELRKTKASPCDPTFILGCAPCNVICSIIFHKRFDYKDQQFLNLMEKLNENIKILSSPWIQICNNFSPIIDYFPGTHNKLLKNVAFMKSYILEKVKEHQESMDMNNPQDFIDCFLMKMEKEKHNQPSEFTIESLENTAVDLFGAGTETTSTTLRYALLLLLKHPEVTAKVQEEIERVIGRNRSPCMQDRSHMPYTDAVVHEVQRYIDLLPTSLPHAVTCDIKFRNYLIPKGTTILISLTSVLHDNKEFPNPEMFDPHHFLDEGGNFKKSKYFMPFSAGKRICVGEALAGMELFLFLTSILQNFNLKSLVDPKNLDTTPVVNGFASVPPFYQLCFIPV
In short: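 CYP2C9 activity was measured with a P450-Glo proluciferin substrate. Enzyme–substrate mix was held with compound for 10 min at room temperature, then NADPH regeneration solution was added for 1 h at 37C. Luciferin product was read as luminescence.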

[4] = target: Cytochrome P450 1A2 (Homo sapiens) (UniProt P05177); assay: Cytochrome P450 Family 1 Subfamily A Member 2 (CYP1A2) small molecule antagonists: luciferase reporter qHTS assay (AID 1671199); note: nearly all actives have a fitted effect of over 50% in size
Sequence of Cytochrome P450 1A2 (Homo sapiens) (P05177 whole entry, looked up): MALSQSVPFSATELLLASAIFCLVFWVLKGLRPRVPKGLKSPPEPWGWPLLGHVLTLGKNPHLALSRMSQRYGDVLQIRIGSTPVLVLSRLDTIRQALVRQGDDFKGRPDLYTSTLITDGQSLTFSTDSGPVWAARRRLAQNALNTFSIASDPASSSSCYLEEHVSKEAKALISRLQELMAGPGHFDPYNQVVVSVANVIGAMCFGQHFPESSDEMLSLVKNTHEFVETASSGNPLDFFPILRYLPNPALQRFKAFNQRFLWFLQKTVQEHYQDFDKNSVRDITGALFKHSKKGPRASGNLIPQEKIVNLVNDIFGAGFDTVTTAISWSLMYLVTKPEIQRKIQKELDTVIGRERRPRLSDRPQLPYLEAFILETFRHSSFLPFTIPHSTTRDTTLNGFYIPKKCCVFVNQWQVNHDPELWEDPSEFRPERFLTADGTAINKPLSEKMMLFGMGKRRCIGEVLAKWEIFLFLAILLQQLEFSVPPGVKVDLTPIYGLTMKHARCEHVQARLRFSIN
In short: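 Signal from luciferin formed by CYP1A2 from a proluciferin substrate is read as luminescence, expressed in relative luminescence units. Compounds sit with enzyme 10 min, NADPH-driven reaction runs 1 h, all at room temperature.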

[5] = target: Cytochrome P450 3A4 (Homo sapiens) (UniProt P08684); assay: Cytochrome P450 Family 3 Subfamily A Member 4 (CYP3A4) small molecule antagonists: luciferase reporter qHTS assay (AID 1671201); note: nearly all actives have a fitted effect of over 50% in size
Sequence of Cytochrome P450 3A4 (Homo sapiens) (P08684 whole entry, looked up): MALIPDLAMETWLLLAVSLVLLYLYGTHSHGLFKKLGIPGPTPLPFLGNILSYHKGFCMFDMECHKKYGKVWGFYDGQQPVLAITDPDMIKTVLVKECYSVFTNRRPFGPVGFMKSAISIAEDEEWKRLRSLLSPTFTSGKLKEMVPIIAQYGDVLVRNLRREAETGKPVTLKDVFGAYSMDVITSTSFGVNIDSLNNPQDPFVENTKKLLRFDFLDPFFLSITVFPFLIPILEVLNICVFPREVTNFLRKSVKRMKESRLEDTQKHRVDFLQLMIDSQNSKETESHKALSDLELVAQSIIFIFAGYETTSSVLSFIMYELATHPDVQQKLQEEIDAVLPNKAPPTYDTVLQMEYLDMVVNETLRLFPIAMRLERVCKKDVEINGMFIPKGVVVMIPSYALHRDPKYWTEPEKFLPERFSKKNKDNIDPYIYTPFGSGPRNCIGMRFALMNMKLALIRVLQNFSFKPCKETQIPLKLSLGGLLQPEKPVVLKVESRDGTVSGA
In short: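 Setup: enzyme-substrate mix, compound pin transfer, 10 min RT. Reaction: NADPH regeneration solution, 1 h RT. Readout: detection reagent stops turnover, luminescence measured after 20 min, expressed in relative luminescence units.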

[6] = target: Voltage-gated inwardly rectifying potassium channel KCNH2 (Homo sapiens) (UniProt Q12809); assay: Human Ether-a-go-go-Related Gene (hERG) channel small molecule antagonists: fluorescence cell-based qHTS assay (AID 1671200); note: nearly all actives have a fitted effect of over 50% in size
Sequence of Voltage-gated inwardly rectifying potassium channel KCNH2 (Homo sapiens) (Q12809 whole entry, looked up): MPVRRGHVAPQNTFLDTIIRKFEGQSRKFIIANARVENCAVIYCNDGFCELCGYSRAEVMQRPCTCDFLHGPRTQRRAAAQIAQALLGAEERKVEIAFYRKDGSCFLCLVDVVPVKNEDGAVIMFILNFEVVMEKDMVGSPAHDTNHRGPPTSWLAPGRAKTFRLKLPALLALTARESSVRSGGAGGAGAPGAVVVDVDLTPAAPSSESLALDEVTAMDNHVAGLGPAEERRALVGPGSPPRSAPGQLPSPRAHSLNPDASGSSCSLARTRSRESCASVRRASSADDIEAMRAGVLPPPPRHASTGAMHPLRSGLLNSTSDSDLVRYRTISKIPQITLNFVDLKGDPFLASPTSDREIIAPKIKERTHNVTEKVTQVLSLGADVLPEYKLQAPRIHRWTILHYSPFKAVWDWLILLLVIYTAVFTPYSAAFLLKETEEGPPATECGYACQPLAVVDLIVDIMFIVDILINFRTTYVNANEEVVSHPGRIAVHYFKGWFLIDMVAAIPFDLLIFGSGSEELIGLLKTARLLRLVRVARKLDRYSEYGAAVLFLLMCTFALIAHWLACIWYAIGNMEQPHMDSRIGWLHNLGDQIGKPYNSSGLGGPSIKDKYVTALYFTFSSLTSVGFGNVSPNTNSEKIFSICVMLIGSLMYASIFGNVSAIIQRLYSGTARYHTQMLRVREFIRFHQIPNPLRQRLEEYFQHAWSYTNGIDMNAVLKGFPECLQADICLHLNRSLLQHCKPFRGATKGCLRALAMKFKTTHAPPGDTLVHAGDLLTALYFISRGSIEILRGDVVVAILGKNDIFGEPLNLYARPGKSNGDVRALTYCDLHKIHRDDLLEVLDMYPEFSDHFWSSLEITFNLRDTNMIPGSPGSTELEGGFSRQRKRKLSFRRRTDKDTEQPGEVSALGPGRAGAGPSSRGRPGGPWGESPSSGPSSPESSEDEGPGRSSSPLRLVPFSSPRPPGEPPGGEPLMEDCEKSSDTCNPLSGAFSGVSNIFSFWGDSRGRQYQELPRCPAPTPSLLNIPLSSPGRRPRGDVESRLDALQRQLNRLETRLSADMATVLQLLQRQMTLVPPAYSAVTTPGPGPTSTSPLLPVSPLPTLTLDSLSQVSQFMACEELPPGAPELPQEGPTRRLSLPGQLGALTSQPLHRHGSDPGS
In short: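 Measured: Tl+ flux via fluorescence (480/540 nm) in hERG-expressing U2OS cells after 1 h dye loading at room temperature.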
Potency is the fitted concentration of half-maximal effect.

SMILES | Potency [1] | Potency [2] | Potency [3] | Potency [4] | Potency [5] | Potency [6]
CC(C)(N=C=O)c1cccc(C(C)(C)N=C=O)c1 | 35.3 µM (active) | 79.1 µM (active) and inactive | inactive | inactive | 2.81 µM (active) and 7.96 µM (active) | –
CCc1ccccc1O | 35.4 µM (active) and inactive | 17.7 µM (active) and inactive | 35.4 µM (active) | 31.6 µM (active) | 31.6 µM (active) and inactive | inactive
OC1CCCC1 | inactive | inactive | inactive | inactive | inactive | inactive
CCCCCC/C=C/CCCCCCCC(=O)O | inactive | inactive | inactive | inactive | inactive | inactive
O=[N+]([O-])c1cccc(Cl)c1 | inactive | inactive | inactive | inactive | inactive | inactive
O=S(=O)(Oc1ccc(Cl)cc1Cl)c1ccccc1 | 64.4 µM (active) and 63.3 µM (active) | 811 nM (active) and 894 nM (active) | 40.6 µM (active) and 35.6 µM (active) | 2.28 µM (active) and 2.24 µM (active) | inactive | 49.8 µM (active) and 34.7 µM (active)
COC(=O)c1ccccc1O | inactive | 35.7 µM (active) and inactive | inactive | 6.35 µM (active) | inactive | inactive
Cc1ccc(C)c(C)c1 | inactive | inactive | inactive | inactive and 29.6 µM (active) | inactive | inactive
O=C(c1cc(O)c(O)c(O)c1)c1ccc(O)c(O)c1O | 31.6 µM (active) and inactive | 15.9 µM (active) and 31.7 µM (active) | 3.16 µM (active) and 50.2 µM (active) and inactive | 39.8 µM (active) and 39.9 µM (active) and inactive | inactive | inactive
O=[N+]([O-])C(CO)(CO)CO | inactive | 69.9 µM (active) and inactive | 79.6 µM (active) | inactive | inactive | inactive
CCCCC(CC)COC(C)=O (centres undefined) | inactive | inactive | inactive | inactive | inactive | –
O=[N+]([O-])c1cc(N(CCO)CCO)ccc1NCCO | 39.8 µM (active) and 31.7 µM (active) | 22.4 µM (active) and 39.9 µM (active) | 35.5 µM (active) and 39.9 µM (active) | 35.5 µM (active) and 35.6 µM (active) | 35.5 µM (active) and 39.9 µM (active) | inactive
OC[C@@H](O)[C@@H](O)[C@H](O)[C@@H](O)CO | inactive | inactive | inactive | inactive | inactive | inactive
CC(=O)CCc1ccccc1 | inactive | 81 µM (active) and inactive | inactive | inactive | inactive | inactive
Cn1c([N+](=O)[O-])cnc1COC(N)=O | inactive | inactive | inactive | inactive | inactive | inactive
O=Nc1ccc(O)cc1 | 39 µM (active) | 17.4 µM (active) | – | 31 µM (active) and 39.9 µM (active) | inactive | inactive
CC(C)(C)C(=O)C1C(=O)c2ccccc2C1=O | inactive | 35.3 µM (active) and inactive | 22.2 µM (active) and 25.2 µM (active) | 31.4 µM (active) | 28 µM (active) | –
CC(C)Cc1ccccc1 | inactive | – | inactive | inactive | inactive | inactive
CC1=C(CC(=O)O)c2cc(F)ccc2/C1=C\c1ccc(S(C)=O)cc1 (centres undefined) | 35.6 µM (active) and 34.7 µM (active) | 7.96 µM (active) and 8.71 µM (active) | 50.2 µM (active) and inactive | 35.6 µM (active) | inactive | –
CCCCCCC(C)(C)S | inactive | 22.6 µM (active) and inactive | 32 µM (active) and inactive | – | inactive | –
NCc1cccc(CN)c1 | 580 nM (active) and 35.6 µM (active) | – | 36.6 µM (active) and 39.9 µM (active) | 35.6 µM (active) | 36.6 µM (active) and 2.83 µM (active) | inactive
C=C(C)C(=O)OCC(CC)(COC(=O)C(=C)C)COC(=O)C(=C)C | 16.2 µM (active) | 3.62 µM (active) and 3.49 µM (active) | 14.4 µM (active) and 15.6 µM (active) | 32.2 µM (active) and 27.8 µM (active) | inactive | –
Nc1cc(-c2ccncc2)c[nH]c1=O | 31.7 µM (active) and 17.4 µM (active) | – | 14.2 µM (active) and 12.3 µM (active) | 35.6 µM (active) | – | –
CCCCCCCCCC(=O)O | inactive | – | 74.8 µM (active) | inactive | inactive | inactive
NC(=O)/N=N/C(N)=O | inactive | – | 4 µM (active) and 3.99 µM (active) | 17.9 µM (active) and 15.9 µM (active) | inactive | inactive

SMILES | Potency [1] | Potency [2] | Potency [3] | Potency [4] | Potency [5] | Potency [6]
Clc1cc(Cl)c(Cl)cc1Cl | inactive | inactive | inactive | – | inactive | –
CCCCC(CC)COC(=O)/C=C\C(=O)OCC(CC)CCCC (centres undefined) | inactive | 39.9 µM (active) and 71 µM (active) | 39.9 µM (active) | 35.6 µM (active) | 5.64 µM (active) | –
CCCCOCCO | inactive | inactive | inactive | – | inactive | inactive
C=C(C)C(=O)OCCCCCC | inactive | – | inactive | inactive | inactive | inactive
CC(C)(CO)COC(=O)C(C)(C)CO | inactive | 8.94 µM (active) and 39.9 µM (active) | – | inactive | inactive | inactive
Cc1cc(O)c2c(c1)C(=O)c1cc(O)cc(O)c1C2=O | inactive | – | 12.3 µM (active) and 11.2 µM (active) | 8.94 µM (active) | 27.6 µM (active) and 22.4 µM (active) | inactive
C=CC(=O)OCCCCCCCC(C)C | inactive | inactive | inactive | inactive | inactive | –
CN(C)c1ccc(C(=N)c2ccc(N(C)C)cc2)cc1 | 125 nM (active) and 76.7 nM (active) | – | inactive | 17.6 µM (active) and 21.6 µM (active) | 39.4 µM (active) | 48.4 µM (active)
CCCCC(CC)C(=O)OCCOCCOCCOC(=O)C(CC)CCCC (centres undefined) | inactive | 40.4 µM (active) and 17.8 µM (active) | 25.5 µM (active) and 7.96 µM (active) | – | 7.18 µM (active) and 8.94 µM (active) | inactive
C[C@@H]1O[C@@H](OC[C@H]2O[C@@H](Oc3c(-c4ccc(O)c(O)c4)oc4cc(O)cc(O)c4c3=O)[C@H](O)[C@@H](O)[C@@H]2O)[C@H](O)[C@H](O)[C@H]1O | inactive | – | inactive | inactive | inactive | inactive
NCCc1ccc(O)c(O)c1 | 63.5 µM (active) and inactive | 71.2 µM (active) and inactive | inactive | – | inactive | –
O=C(Oc1ccccc1)c1ccc(O)cc1 | inactive | 40.2 µM (active) and 22.4 µM (active) | 11.3 µM (active) and 25.2 µM (active) | 28.5 µM (active) and 35.6 µM (active) | inactive | –
Cc1cc(=O)[nH]c(C(C)C)n1 | inactive | inactive | inactive | – | inactive | inactive
C[C@@H](O)[C@H]1C(=O)N2C(C(=O)O)=C(S[C@@H]3CN[C@H](C(=O)N(C)C)C3)[C@H](C)[C@H]12 | 17.4 µM (active) and inactive | inactive | – | 15.5 µM (active) and inactive | inactive | inactive
O=S(=O)(O)CCS | 31.3 µM (active) and inactive | inactive | – | inactive | inactive | –
CC1(C)CC(N=C=O)CC(C)(CN=C=O)C1 (centres undefined) | 25.5 µM (active) and 39.9 µM (active) | 18.1 µM (active) and inactive | – | inactive | 4.05 µM (active) and 2 µM (active) | inactive
OCC#CCO | inactive | 57.2 µM (active) and inactive | inactive | inactive | inactive | –
ClC1=C(Cl)C(Cl)(Cl)C(Cl)=C1Cl | inactive | inactive | – | inactive | inactive | –
CC#C[C@]1(O)CC[C@H]2[C@@H]3CCC4=CC(=O)CCC4=C3[C@@H](c3ccc(N(C)C)cc3)C[C@@]21C | 63.3 µM (active) and 38.9 µM (active) | – | 2.24 µM (active) and 2.75 µM (active) | inactive | – | –
CNC[C@H](O)[C@@H](O)[C@H](O)[C@H](O)CO | inactive | inactive | – | inactive | inactive | inactive
O=S(=O)(O)c1cc(S(=O)(=O)O)c2c(N=Nc3ccccc3)c(O)ccc2c1 | inactive | – | inactive | inactive | inactive | inactive
CCCCCCOC(C)=O | inactive | – | inactive | inactive | inactive | inactive
O=C1O[C@H](CO)[C@@H](O)[C@H](O)[C@H]1O | inactive | – | inactive | inactive | inactive | inactive
C/C=C(C)/C=C/C=C(C)C | inactive | 70.2 µM (active) and 79.6 µM (active) | – | 39.9 µM (active) | 31.3 µM (active) and 35.6 µM (active) | inactive
